Reference: the supplement of paper PMC12494721
Structures can show the parent of a compound that is named as a salt.

Experiments:
Settings in all cases: incubation time: 27 h, anaerobic, 37 °C;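 for the amine columns active = adjusted P below 0.05 in both replicates with a change the same way and a mean fold change under 0.8 or over 1.25; inactive = the rest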
[1] = system: Clostridium sporogenes DSM 1664; test: growth (OD595) fold change vs plate DMSO controls (fold change (ratio)); higher = more growth
In short: (§1)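 The measure reported is growth, taken as fold change against the median of DMSO controls on the same plate. Anaerobic mGAM cultures in 96-well plates (27 h, 37 °C) were read at 595 nm, blank-subtracted, corrected for compound background using 20 µM compound solutions in water, and multiplied by a calibration factor of 5 to give OD. Any fold change above 1.5 became NA, and 2 biological replicates were averaged.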

Escherichia coli IAI1 [2] = test: as above
In short: as §1

[3] = system: Klebsiella aerogenes DSM 30053; test: as above
In short: as §1

[4] = system: Ruminococcus gnavus DSM 108212; test: as above
In short: as §1

[5] = system: Klebsiella aerogenes DSM 30053; test: fold change of Histamine concentration vs plate DMSO controls (fold change (ratio)); higher = more amine produced, active = hit call of the paper (significant change in both replicates, either direction)
In short: (§2)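 In 80 µL wells, cultures of four gut bacterial strains in mGAM started at OD 0.1 before a 1:1 dilution and grew anaerobically at 37 °C for 27 h. Compounds were added to 20 µM final, except sweeteners at 50 µM final. After extraction of whole cultures with cold acetonitrile/methanol plus 0.1% formic acid and centrifugation, amines were measured by LC–triple-quadrupole MS in dynamic MRM mode against external calibration curves, with within-batch drift correction. Values give fold change over DMSO controls on the same plate, averaged across 2 biological replicates.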

[6] = system: Clostridium sporogenes DSM 1664; test: fold change of Tryptamine concentration vs plate DMSO controls (fold change (ratio)); higher = more amine produced, active = hit call of the paper (significant change in both replicates, either direction)
In short: as §2

[7] = system: Ruminococcus gnavus DSM 108212; test: as above
In short: as §2

Escherichia coli IAI1 [8] = test: fold change of Putrescine concentration vs plate DMSO controls (fold change (ratio)); higher = more amine produced, active = hit call of the paper (significant change in both replicates, either direction)
In short: as §2

[9] = system: Klebsiella aerogenes DSM 30053; test: as above
In short: as §2

Escherichia coli IAI1 [10] = test: fold change of Cadaverine concentration vs plate DMSO controls (fold change (ratio)); higher = more amine produced, active = hit call of the paper (significant change in both replicates, either direction)
In short: as §2

[11] = system: Klebsiella aerogenes DSM 30053; test: as above
In short: as §2

[12] = system: Ruminococcus gnavus DSM 108212; test: fold change of 2-Phenylethylamine concentration vs plate DMSO controls (fold change (ratio)); higher = more amine produced, active = hit call of the paper (significant change in both replicates, either direction)
In short: as §2

Compound	growth [1]	growth (Escherichia coli IAI1 [2])	growth [3]	growth [4]	fold change of Histamine concentration [5]	fold change of Tryptamine concentration [6]	fold change of Tryptamine concentration [7]	fold change of Putrescine concentration (Escherichia coli IAI1 [8])	fold change of Putrescine concentration [9]	fold change of Cadaverine concentration (Escherichia coli IAI1 [10])	fold change of Cadaverine concentration [11]	fold change of 2-Phenylethylamine concentration [12]
Cc1cc(/C=C/c2ccc3cc(N(C)C)ccc3[n+]2C)c(C)n1-c1ccccc1 [Pyrvinium pamoate] (20 µM)	1.21	1.12	0.958	0.853	0.936 (inactive)	0.95 (inactive)	0.975 (inactive)	1.22 (inactive)	1.01 (inactive)	0.966 (inactive)	1.02 (inactive)	1.04 (inactive)
CC(NCCC(c1ccccc1)c1ccccc1)c1ccccc1 (stereo not given) [Fendiline hydrochloride] (20 µM)	0.961	0.952	0.98	1.09	1.06 (inactive)	0.941 (inactive)	0.888 (inactive)	1.18 (inactive)	1.03 (inactive)	0.196 (active)	0.998 (inactive)	0.98 (inactive)
CC12CC3CC(C)(C1)CC(N)(C3)C2 [Memantine hydrochloride] (20 µM)	1.01	0.987	1	0.997	0.989 (inactive)	1.03 (inactive)	1.09 (inactive)	0.984 (inactive)	0.984 (inactive)	0.995 (inactive)	0.992 (inactive)	1.13 (inactive)
CN(C)CCN(Cc1ccc(Cl)cc1)c1ccccn1 [Chloropyramine hydrochloride] (20 µM)	0.894	1.03	0.92	0.771	0.98 (inactive)	1.05 (inactive)	1.16 (inactive)	0.817 (inactive)	0.975 (inactive)	1.58 (active)	0.994 (inactive)	1.27 (inactive)
NC(N)=Nc1nc(CSCC/C(N)=N/S(N)(=O)=O)cs1 [Famotidine] (20 µM)	0.878	0.928	0.855	0.824	1.04 (inactive)	1.02 (inactive)	1.03 (inactive)	1.03 (inactive)	0.999 (inactive)	0.975 (inactive)	0.99 (inactive)	1.07 (inactive)
Nc1ncnc2c1ncn2C1OC(COP(=O)(O)O)C(O)C1O (stereo not given) [Adenosine 5'-monophosphate monohydrate] (20 µM)	1.05	1.01	0.973	0.96	1.07 (inactive)	1.01 (inactive)	1.02 (inactive)	1.04 (inactive)	1.02 (inactive)	0.991 (inactive)	0.987 (inactive)	1.01 (inactive)
O=C1OC(c2ccc(O)cc2)(c2ccc(O)cc2)c2ccccc21 [Phenolphthalein] (20 µM)	1.03	0.983	0.993	0.964	1 (inactive)	0.974 (inactive)	1 (inactive)	0.991 (inactive)	0.977 (inactive)	0.965 (inactive)	1.02 (inactive)	0.986 (inactive)
CCOc1nc2cccc(C(=O)O)c2n1Cc1ccc(-c2ccccc2-c2nnn[nH]2)cc1 [Candesartan] (20 µM)	1.16	0.982	1.01	1.19	0.965 (inactive)	1.04 (inactive)	0.975 (inactive)	0.981 (inactive)	1 (inactive)	1.03 (inactive)	1.01 (inactive)	0.947 (inactive)
CN1CCC(OC(c2ccccc2)c2ccccc2)CC1 [Diphenylpyraline hydrochloride] (20 µM)	0.998	0.955	0.989	1.13	1.05 (inactive)	1.01 (inactive)	0.999 (inactive)	1.01 (inactive)	0.995 (inactive)	0.979 (inactive)	0.983 (inactive)	1.05 (inactive)
Cn1c(=O)c2c(ncn2CCO)n(C)c1=O [Etofylline] (20 µM)	0.922	1.01	1.01	1.04	0.983 (inactive)	0.964 (inactive)	0.853 (inactive)	1.01 (inactive)	0.997 (inactive)	1.03 (inactive)	1 (inactive)	0.839 (inactive)
COc1nc(N)nc2c1ncn2[C@@H]1O[C@H](CO)[C@@H](O)[C@@H]1O [Nelarabine] (20 µM)	1.13	0.973	0.999	0.914	1.08 (inactive)	0.945 (inactive)	1.03 (inactive)	1.01 (inactive)	1.01 (inactive)	0.989 (inactive)	0.978 (inactive)	1.03 (inactive)
COc1ccnc(C[S+]([O-])c2nc3cc(OC(F)F)ccc3[nH]2)c1OC (stereo not given) [Pantoprazole sodium] (20 µM)	1.18	1.22	1	0.958	0.936 (inactive)	1.05 (inactive)	1.05 (inactive)	1.25 (inactive)	1.01 (inactive)	0.98 (inactive)	1.02 (inactive)	1.07 (inactive)
Oc1ccccc1O [Catechol] (20 µM)	1.11	1.01	0.966	0.98	1 (inactive)	0.972 (inactive)	0.979 (inactive)	1.02 (inactive)	1.01 (inactive)	1.16 (inactive)	0.978 (inactive)	0.971 (inactive)
Cc1cnc(C(=O)NCCc2ccc(S(=O)(=O)NC(=O)NC3CCCCC3)cc2)cn1 [Glipizide] (20 µM)	1.11	0.966	1.04	1.08	0.94 (inactive)	1.01 (inactive)	0.99 (inactive)	0.989 (inactive)	0.998 (inactive)	0.973 (inactive)	1 (inactive)	1.03 (inactive)
CN(C)CCN(Cc1ccccc1)c1ccccn1 [Tripelennamine hydrochloride] (20 µM)	1.03	0.99	1.02	0.946	0.957 (inactive)	1.01 (inactive)	1.02 (inactive)	0.85 (inactive)	1.01 (inactive)	1.38 (active)	1 (inactive)	1.03 (inactive)
CC[C@H](C)[C@H](NC(=O)[C@H](Cc1ccc(O)cc1)NC(=O)[C@@H](NC(=O)[C@H](CCCN=C(N)N)NC(=O)[C@@H](N)CC(=O)O)C(C)C)C(=O)N[C@@H](Cc1cnc[nH]1)C(=O)N1CCC[C@H]1C(=O)N[C@@H](Cc1ccccc1)C(=O)O [Angiotensin II (Human) Trifluoroacetic acid salt] (20 µM)	1.02	1.03	0.987	0.979	1.01 (inactive)	1.07 (inactive)	1.09 (inactive)	0.966 (inactive)	0.983 (inactive)	0.934 (inactive)	0.994 (inactive)	1.14 (inactive)
CCN(Cc1ccncc1)C(=O)C(CO)c1ccccc1 (stereo not given) [Tropicamide] (20 µM)	0.93	1.01	1.04	0.969	0.947 (inactive)	1.06 (inactive)	0.984 (inactive)	1.03 (inactive)	0.967 (inactive)	0.991 (inactive)	1.03 (inactive)	0.959 (inactive)
CC(CN1c2ccccc2Sc2ccccc21)N(C)C (stereo not given) [Promethazine hydrochloride] (20 µM)	0.924	0.819	1.04	0.948	0.964 (inactive)	0.997 (inactive)	1.01 (inactive)	0.858 (inactive)	0.972 (inactive)	1.05 (inactive)	1.02 (inactive)	1.06 (inactive)
C#C[C@]1(OC(C)=O)CC[C@H]2[C@@H]3CCC4=C[C@@H](OC(C)=O)CC[C@@H]4[C@H]3CC[C@@]21C [Ethynodiol diacetate] (20 µM)	0.766	0.814	1.02	1.14	0.897 (inactive)	0.966 (inactive)	1.01 (inactive)	0.894 (inactive)	1 (inactive)	1.09 (inactive)	1.02 (inactive)	1.02 (inactive)
CNCCCC12CCC(c3ccccc31)c1ccccc12 [Maprotiline hydrochloride] (20 µM)	1.03	1.01	0.999	1.09	0.982 (inactive)	0.973 (inactive)	0.913 (inactive)	1.02 (inactive)	1.01 (inactive)	1.03 (inactive)	1.01 (inactive)	0.884 (inactive)
Oc1c(Cl)cc(Cl)c2cccnc12 [Chloroxine] (20 µM)	1.12	0.966	1.02	0.369	0.921 (inactive)	1.02 (inactive)	0.589 (active)	0.945 (inactive)	0.981 (inactive)	1.31 (active)	1.01 (inactive)	0.681 (inactive)
COc1c(-c2ccc3cc(NS(C)(=O)=O)ccc3c2)cc(-n2ccc(=O)[nH]c2=O)cc1C(C)(C)C [Dasabuvir] (20 µM)	1.04	0.964	1.01	0.849	0.969 (inactive)	0.847 (inactive)	0.747 (active)	1.01 (inactive)	0.999 (inactive)	0.989 (inactive)	0.99 (inactive)	0.754 (inactive)
COc1ccc2[nH]c([S+]([O-])Cc3ncc(C)c(OC)c3C)nc2c1 (stereo not given) [Omeprazole] (20 µM)	1.05	0.96	1.01	1.2	0.936 (inactive)	1.02 (inactive)	1.01 (inactive)	0.97 (inactive)	1.01 (inactive)	1 (inactive)	1 (inactive)	1.02 (inactive)
CNC(=O)c1c(I)c(C(=O)NCC(=O)Nc2c(I)c(C(=O)O)c(I)c(C(=O)NCCO)c2I)c(I)c(N(C)C(C)=O)c1I [Ioxaglic acid] (20 µM)	1.16	1.08	1.09	1.02	1.01 (inactive)	0.978 (inactive)	1.01 (inactive)	1.05 (inactive)	1.06 (inactive)	1 (inactive)	1.04 (inactive)	0.982 (inactive)
CO[C@@]12[C@H](COC(N)=O)C3=C(C(=O)C(C)=C(N)C3=O)N1C[C@@H]1N[C@@H]12 [Mitomycin C] (20 µM)	0.678	0.0414	0.824	0.291	1.15 (inactive)	0.394 (active)	0.153 (active)	0.663 (inactive)	0.968 (inactive)	0.306 (active)	0.995 (inactive)	0.15 (active)
